Measurements reported in PubChem BioAssay.

How the values were obtained:
[1] = test system: Botulinum neurotoxin type F light chain protease (Clostridium botulinum); experiment: Botulinum neurotoxin type F light chain protease inhibition, multiplex microsphere flow cytometry, validation set (AID 588459); settings: multiplex microsphere protease substrate cleavage assay, at 10 µM, active compounds read high
[2] = target: Botulinum neurotoxin type A (Clostridium botulinum) (UniProt P0DPI0); experiment: BoNT/A light chain protease inhibitors, biochemical, multiplex microsphere flow cytometry, validation set (AID 588460); settings: at 10 µM, active compounds read high
[3] = target: Lethal factor (Bacillus anthracis) (UniProt P15917); experiment: Lethal factor protease inhibitors, Bacillus anthracis, multiplex microsphere cleavage assay, validation set (AID 588461); settings: flow cytometry, at 10 µM, active compounds read high

Measured: inhibition

C(=C\c1ccccc1)/CN1CCN(C(c2ccccc2)c2ccccc2)CC1
inactive: [1] -0.8% | [2] -1.7% | [3] -9.2%

CCCNC(=O)NS(=O)(=O)c1ccc(Cl)cc1
inactive: [1] 5.6% | [2] -0.4% | [3] -1%

COC(=O)c1sccc1NC(=O)Nc1ccccc1F
inactive: [1] -1.2% | [2] -1.3% | [3] 1.2%

COc1ccc(C(=O)CCN2CCc3cc(OC)c(OC)cc3C2)cc1
inactive: [1] -2.2% | [2] -0.3% | [3] -2.9%

CC(=O)O[C@]1(C(C)=O)CC[C@H]2[C@@H]3C=C(Cl)C4=CC(=O)CC[C@]4(C)[C@H]3CC[C@@]21C
inactive: [1] -0.5% | [2] -3.3% | [3] -4.2%

Cn1c2c(c(=O)[nH]c1=O)C(c1ccc(O)cc1)C1=C(N2)c2ccccc2C1=O (stereo unspecified)
inactive: [1] -0.8% | [2] -0.5% | [3] 3.1%

CCC(=O)c1ccc(O)cc1
inactive: [1] 1.2% | [2] -0.4% | [3] -1.2%

Cn1cc(C2N3CC4(C)CN2CC(C)(C3)C4=O)c2ccccc21 (stereo unspecified)
inactive: [1] 1% | [2] 1.7% | [3] -10.2%

CC(CN1c2ccccc2Sc2ccccc21)N(C)C (stereo unspecified)
inactive: [1] -0.2% | [2] -1.5% | [3] -11.5%

CN1CCC(=C2c3ccccc3C=Cc3ccccc32)CC1
inactive: [1] -1.3% | [2] -1.2% | [3] -8.4%

COc1cccc(-n2c(C)c3c(OC)cccc(=O)c3c2C)c1
inactive: [1] -8.1% | [2] -0.7% | [3] -13.5%

CCC1CCc2c(sc(NC(=O)c3cccnc3)c2C(N)=O)C1 (stereo unspecified)
inactive: [1] -4.8% | [2] -2.3% | [3] -6.2%

O=C(Cc1cccc2ccccc12)N1CC[C@@]2(O)CCCC[C@H]2C1
inactive: [1] 2.2% | [2] 0.2% | [3] -5.4%

COc1cc(OC)cc(C(=O)N[C@@H](CCSC)c2nc3ccccc3[nH]2)c1
inactive: [1] 0.7% | [2] 0.8% | [3] -0.7%

OC[C@@H](O)[C@@H](O[C@H]1O[C@H](CO)[C@@H](O)[C@H](O)[C@H]1O)[C@H](O)[C@@H](O)CO
inactive: [1] 3.7% | [2] 0.6% | [3] 3.8%

CC(C)=CCC/C(C)=C/CC/C(C)=C/CC/C(C)=C/CC1=C(C)C(=O)c2ccccc2C1=O
inactive: [1] -4.8% | [2] -0.7% | [3] -3%

Cn1c(=O)[nH]c2nnc(-c3ccc(Cl)c(Cl)c3)nc2c1=O
inactive: [1] -0.1% | [2] 0.4% | [3] -4.1%

O=C(/C=C/c1c[nH]c2ccccc12)c1cccc2ccccc12
inactive: [1] 5.1% | [2] 2.4% | [3] -6.2%

O=C(NCCc1nc2ccccc2[nH]1)c1cccc(Br)c1
inactive: [1] -3.2% | [2] -1.3% | [3] -7.9%

O=C(N1CCCC1)C12CC3CC(C1)CC(C(=O)N1CCCC1)(C3)C2
inactive: [1] -1.6% | [2] -2.5% | [3] -8%

COc1ccc(/C=C2\CCn3c2nc2cc(C(=O)O)ccc2c3=O)cc1OC
inactive: [1] 1.4% | [2] 1% | [3] 8%

CCO/C([O-])=N/c1c[n+](N2CCOCC2)no1
inactive: [1] 0.3% | [2] 0.5% | [3] -5.4%

CC(C)c1cc(=O)oc2c3c4c(cc12)CCCN4CCC3
inactive: [1] 4.4% | [2] 2% | [3] -13.8%

COC(=O)c1ccccc1NC(=O)c1ccc(COc2ccc3c(c2)CCC3)cc1
inactive: [1] 2.7% | [2] -0.5% | [3] 2%

O=C(Nc1ccc(Oc2c(F)c(F)c(F)c(F)c2F)cc1)OC1CCN2Cc3ccccc3N=C12 (stereo unspecified)
inactive: [1] -1.9% | [2] -1.4% | [3] 2.6%

Cc1ccccc1NC(=O)C1(C)Cc2ccccc2C(=O)O1 (stereo unspecified)
inactive: [1] 0.3% | [2] 0.5% | [3] -0.2%

O=C(O)CCCCCN=C1CCc2ccccc2N1
inactive: [1] 1.6% | [2] -0.4% | [3] 0.8%

Cc1cccc(C)c1NC(=O)C1CCCCN1C (stereo unspecified)
inactive: [1] -3.1% | [2] -0.1% | [3] -7.9%

O=C(c1cc2cc(Br)ccc2o1)N1CCCCC1
inactive: [1] 5.3% | [2] -0.6% | [3] 8.5%

Cc1cc(=O)oc2c(CN(C)Cc3ccccc3)c(O)ccc12
inactive: [1] -0.2% | [2] -0.7% | [3] -3.4%

CC(CCc1ccccc1)NC(=O)/C=C/c1ccccc1 (stereo unspecified)
inactive: [1] 4.2% | [2] 0.4% | [3] 1.8%

NC(CO)C(=O)NNCc1ccc(O)c(O)c1O (stereo unspecified)
inactive: [1] -15.8% | [2] -11.2% | [3] -25.4%

CNc1nc(Nc2ccccc2)nc(OCC(F)(F)F)n1
inactive: [1] 0.2% | [2] 0.2% | [3] -2.5%

O=c1n(CCCN2CCN(c3cccc(Cl)c3)CC2)nc2ccccn12
inactive: [1] -5.2% | [2] -0.2% | [3] -1.3%

COc1ccc(C2C3CCCCC3(O)CCN2C(=O)c2cccs2)cc1 (stereo unspecified)
inactive: [1] 2.8% | [2] 2.1% | [3] 5.5%

Nc1ccc2[nH]ncc2c1
inactive: [1] -1.8% | [2] -1.3% | [3] 2.9%

CN(C)[C@@H]1C(=O)C(C(N)=O)=C(O)[C@@]2(O)C(=O)C3=C(O)c4c(O)ccc(Cl)c4[C@@H](O)[C@H]3C[C@@H]12
inactive: [1] -5.8% | [2] -0.3% | [3] -4.5%

CC(=O)Oc1c2occc2cc2ccc(=O)oc12
inactive: [1] -2.4% | [2] -1% | [3] -7.3%

Cc1ccc2c(c1)C1(C(=O)N2)N2CCCC2C(C(=O)c2ccc3ccccc3c2)C12C(=O)Nc1ccccc12 (stereo unspecified)
inactive: [1] 0% | [2] -1% | [3] -10%

COc1ccc(CCN=CC2=C(O)CC(C)(C)CC2=O)cc1
inactive: [1] 1.2% | [2] -0.7% | [3] -4.5%

C=CCC1(O)C(=O)N2C(=C1C(=O)N1CCOCC1)c1ccccc1CC2(C)C (stereo unspecified)
inactive: [1] -1.7% | [2] -0.2% | [3] 5.7%

COc1ccc(C(C)N2CC34C=CC(O3)C(C(=O)OCC(C)C)C4C2=O)cc1 (stereo unspecified)
inactive: [1] -1.9% | [2] -1.2% | [3] 0.2%

CCOC(=O)NN1C(=O)c2ccccc2NC1c1ccc(OC)c(OC)c1 (stereo unspecified)
inactive: [1] 1.5% | [2] -0.6% | [3] -2%

CCOc1ccc(N2C(=O)CNC2=S)cc1
inactive: [1] -1.7% | [2] -1.5% | [3] -3.8%

COc1ccccc1C1C(C#N)=C(N)Oc2c1oc(CO)cc2=O (stereo unspecified)
inactive: [1] 1.9% | [2] -1% | [3] -5.1%

COc1ccc(-c2noc(CCc3ccccc3)n2)cc1
inactive: [1] -8.8% | [2] -1.1% | [3] -11%

COc1ccc2[nH]c(CN3CCN(CC(C)C)C(CCO)C3)c(C)c2c1 (stereo unspecified)
inactive: [1] 2.4% | [2] 1.6% | [3] 3.1%

O=C(c1ccc([N+](=O)[O-])cc1)N1CCSC1c1ccccc1Cl (stereo unspecified)
inactive: [1] -3.8% | [2] -0.1% | [3] -1.3%

O=C(O)[C@H](Cc1ccccc1)NC(=O)N1CCC(Cc2ccccc2)CC1
inactive: [1] 5.5% | [2] 0.9% | [3] -2.3%

COc1ccc(CNC(=O)C2CCN(C(=O)[C@@H](CC(C)C)NC(=O)OC(C)(C)C)CC2)cc1
inactive: [1] 1.1% | [2] -0.8% | [3] -3.7%

COc1ccccc1N=CC1=C(O)CC(c2ccccc2)CC1=O (stereo unspecified)
inactive: [1] 0.8% | [2] 2.2% | [3] -5%

O=C(O)CCCCCN1C(=O)C(=O)/C(=C(/O)c2ccccc2)C1c1ccccc1 (stereo unspecified)
inactive: [1] 0.2% | [2] 0.9% | [3] -6.7%

COc1ccc(C2c3c(n[nH]c3C)CC(C)(O)C2C(C)=O)cc1OC (stereo unspecified)
inactive: [1] 4% | [2] 0.1% | [3] -2.7%

Cc1cc(Cl)cc2c1NC(=O)[C@]21[C@@H]2C(=O)N(Cc3ccccc3)C(=O)[C@@H]2[C@@H]2CCCN21
inactive: [1] 2.1% | [2] 1.7% | [3] 2.3%

O=C1C2CC=C(Cl)CC2C(=O)N1CCc1c[nH]c2ccccc12 (stereo unspecified)
inactive: [1] 0.7% | [2] 0.1% | [3] 0.1%

O=C(NCCN1CCN(c2ccccc2)CC1)c1cccc(Br)c1
inactive: [1] -4.4% | [2] -2.3% | [3] -6.4%

O=C(O)C1Sc2[nH]c(=O)sc2C2c3ccc(O)cc3OC(=O)C12 (stereo unspecified)
inactive: [1] -6.1% | [2] -1% | [3] -16.5%

CC(C)OC(=O)CC1C(=O)NCCN1C(=S)NC(=O)c1cccs1 (stereo unspecified)
inactive: [1] 0.8% | [2] -1.7% | [3] -5.8%

COc1c2occc2c(OC)c2c(=O)cc(C)oc12
inactive: [1] -0.3% | [2] -1.1% | [3] 4.5%

COc1cc2nc(-c3ccccc3)nc(N3CCCC3)c2cc1OC
inactive: [1] -1.8% | [2] -1.5% | [3] -4.3%

Cn1cc(CN2CCC(C(=O)N3CCCCC3)CC2)c(-c2ccccc2F)n1
inactive: [1] 4% | [2] 0.2% | [3] 4.5%

CC(=O)OC[C@H]1O[C@@H](Sc2cccc3cccnc23)[C@H](OC(C)=O)[C@@H](OC(C)=O)[C@H]1OC(C)=O
inactive: [1] -3.9% | [2] -0.4% | [3] 0.7%
